Records with an inconclusive call do not appear. Entries that show only a call come without a potency. The source made the active and inactive calls. Calls follow the shape of the full dose curve.
Potency is read from the fitted curve at half-maximal effect.

The nature of the assay: qHTS assay to identify small molecule agonists of the hypoxia (HIF-1) signaling pathway - cell viability counter screen (AID 1224844). Also: nearly all actives have a fitted effect of over 50% in size. As to conditions: HRE-bla ME-180 viability, CellTiter-Glo luminescence, 17 h; series mostly up to 76.8 µM. From the text: National Center for Advancing Translational Sciences [NCATS]
NIH Chemical Genomics Center [NCGC]
U.S. Environmental Protection Agency [EPA]
National Institutes of Environmental Health Sciences [NIEHS]
National Toxicology Program [NTP]
U.S. Food and Drug Administration [FDA]
Hypoxia-inducible factor-1 (HIF-1) is the major hypoxia-regulated transcription factor that controls cellular responses to low oxygen concentration. HIF-1 is composed of two subunits: hypoxia responsive HIF-1-alpha and constitutively expressed HIF-1-beta, which is also known as aryl hydrocarbon receptor nuclear translocator. During hypoxic conditions, HIF-1-alpha heterodimerizes with HIF-1-beta and translocates into the nucleus where the HIF-1 complex binds to the hypoxia-response element (HRE) and activates expression of target genes such as VEGF (vascular endothelial growth factor). The HIF-1 pathway is essential to normal growth and development, and is involved in the pathophysiology of cancer, inflammation, and ischemia.
Using a beta-lactamase reporter-gene under control of the hypoxia response element, a cell-based assay [CellSensor(TM) HRE-bla ME-180 from Life Technologies, Carlsbad, CA] was used to measure hypoxia-induced signaling. Tox21 10K library compounds were measured for their ability to induce the reporter gene activity. The cytotoxicity of the Tox21 compound library against HRE-bla ME-180 cell line was tested in parallel by measuring cell viability using CellTiter-Glo assay (Promega, Madison, WI) in the same assay wells.
Tox21 Assay Protocol Summary:
HRE-bla ME-180 cells were dispensed at 2,000 cells per well in 6 uL of assay medium containing 0.5% dialyzed FBS into black wall/clear-bottom 1536-well plates using a Multidrop Combi (Thermo Scientific, Waltham, MA) dispenser. After the assay plates were incubated at 37C and 5% CO2 for 5 hrs, 23 nL of compounds dissolved in DMSO, positive controls or DMSO only was transferred to each well of the assay plate using a Pintool station (Kalypsys, San Diego, CA). The assay plates were incubated at 37C and 5% CO2 for 17 hrs. One uL of LiveBLAzerTM B/G FRET substrate (CCF4-AM) (Life Technologies) was added to each well using a Flying Reagent Dispenser (FRD, Aurora Discovery, San Diego, CA). After 2 hr incubation at room temperature, fluorescence intensity (405 nm excitation, 460 nm and 530 nm emissions) was measured using an Envision plate reader (PerkinElmer, Shelton, CT). For cytotoxicity, 4 ul/well of CellTiter-Glo reagent was added into the assay plates using an FRD. After 30 min incubation at room temperature, the luminescence intensity was measured using a ViewLux plate reader (PerkinElmer).
A general note: Quantitative high-throughput screening tests each substance at several concentrations.
For `COC(CC(C)CCCC(C)(C)O)OC` (stereo not given), the Potency entry was “inactive”. With `CC(C)(C)NCC(O)COc1cccc2c1C[C@H](O)[C@H](O)C2` (stereo not given in full) the entry was “inactive”; with `CCCCCCCC(=O)Oc1c(Br)cc(C#N)cc1Br`, “inactive”; with `CC(C)(O)CCc1ccccc1`, “inactive”. With `SCCc1cnccn1` the entry was “inactive”; with `CC(CCc1ccc(O)cc1)NCCc1ccc(O)c(O)c1` (stereo not given), “inactive”. To `CCCCCCC(O)CCOC(C)=O` (stereo not given) belongs “inactive”. Take `C/C(C=O)=C\c1ccccc1`: the Potency entry was “inactive”.

As for `Cc1ccc(NC(=O)N(C)C)cc1NC(=O)N(C)C`, the Potency entry was “inactive”. For the molecule `O=C(O)c1cc(Cl)cc(Cl)c1O`, the Potency result is “inactive”. With `CC1C(C)(C)C2=C(C(=O)CCC2)C1(C)C` (stereo not given) the entry was “inactive”. With `CCCCCCC(O)CCCCCCCCCCC(=O)OC` (stereo not given) the entry was “inactive”. With `O=C1NC(=O)c2cccc3cccc1c23` the entry was “inactive”; with `CC(=O)c1ccc[nH]1`, “inactive”; with `BrC(Br)C(Br)Br`, “inactive”. On to `O=C(/C=C/c1ccc([N+](=O)[O-])cc1)c1ccccc1`, for which the Potency is 24.6 µM (active).

With `CCN(CC)c1cccc(O)c1`, the Potency result is “inactive”. To `CCOCCC(=O)OCC` belongs “inactive”; to `O=[N+]([O-])c1ccc2ncccc2c1`, “inactive”; to `COc1cc(S(=O)(=O)Nc2ccccc2)c(OC)cc1N`, “inactive”.

As to `CC[C@H]1OC(=O)[C@H](C)[C@@H](O[C@H]2C[C@@](C)(OC)[C@@H](O)[C@H](C)O2)[C@H](C)[C@@H](O[C@@H]2O[C@H](C)C[C@H](N(C)C)[C@H]2O)[C@](C)(O)C[C@@H](C)C(=O)[C@H](C)[C@@H](O)[C@]1(C)O`, the Potency entry is “inactive”. As to `Cc1ccc(N(CCO)CCO)cc1`, the Potency entry was “inactive”. With `ClC1=C(Cl)C1(Cl)Cl`, the Potency result is “inactive”.

As for `Nc1ccc(F)cc1`, the Potency result is “inactive”. With `O=P(O)(O)Oc1ccccc1` the entry was “inactive”. Consider `CCCc1nc2c(C)cc(-c3nc4ccccc4n3C)cc2n1Cc1ccc(-c2ccccc2C(=O)O)cc1`, for which the Potency entry was “inactive”. To `Cc1oc(=O)oc1COC(=O)[C@@H]1N2C(=O)[C@@H](NC(=O)[C@H](N)c3ccccc3)[C@H]2SC1(C)C` belongs “inactive”; to `CCCCCC`, “inactive”; to `CC(=O)C(C)=O`, “inactive”. `OCC(CO)n1cnc(-c2ccc(F)cc2)c1-c1ccnc(Oc2ccccc2)n1`: the Potency result was “inactive”. To `CCCCCCOC(=O)CCCCC` belongs “inactive”. To `O=c1[nH]c2cc(C(F)(F)F)c(N3CCOCC3)cc2n(CP(=O)(O)O)c1=O` belongs “inactive”. With `Cc1c(C2(c3cc(Br)c(O)c(Br)c3C)OS(=O)(=O)c3ccccc32)cc(Br)c(O)c1Br` the figure was 16.9 µM (active); with `Oc1ccc2c(c1)Cc1ccccc1-2`, “inactive”; with `CC(=O)NNC(C)=O`, “inactive”. Turning to `Oc1cccc2[nH]ccc12`, the Potency entry was “inactive”. Turning to `CCCOC(=O)c1c(Cl)c(Cl)c(Cl)c(Cl)c1C(=O)OCCC`, the Potency entry was “inactive”.

Turning to `CC(C)c1ccc(C(=O)N=C(N)N)cc1S(C)(=O)=O`, the Potency entry was “inactive”. To `CCCCOC(=O)CCCCC(=O)OCCCC` belongs “inactive”; to `CC(C)OC(=O)c1ccccc1C(=O)OC(C)C`, “inactive”.

These data come from PubChem BioAssay (Tox21).
